By AC50 is commonly meant the midpoint of the concentration-response curve, whichever way the signal moves.

Records with an inconclusive call do not appear. Calls of active or inactive are those of the source. How the source made its calls, unless noted: active means hit-call score of the fitted dose curve at least 0.9, where 1 is the maximum; inactive means score below 0.9.

9 molecules from PubChem BioAssay (EPA / NIEHS) can be followed below.

The nature of assay [1]: ACEA_ER_80hr: ACEA Biosciences xCELLigence Real-Time Cell Analysis on Estrogen Receptor Agonism for Proliferation (AID 2282667; active means hit-call score of the fitted dose curve at least 0.9, where 1 is the maximum). The settings on record: T47D proliferation, impedance (xCELLigence), 80 h. An outline of the steps: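 T-47D cells monitored by electrical impedance (xCELLigence) with compound present throughout; 80 h timepoint, positive-direction fitting versus DMSO. Eight-point 1:4 dilutions from 100 uM final, duplicate plates.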

Assay [2] is described as follows: APR_HepG2_CellCycleArrest_24hr: Apredica 24-hour HepG2 Assay for Cell Cycle Arrest (AID 2282905).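 Further: cell cycle arrest scored as ratio of 2N to 4N nuclear DNA content.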 The note with it: imaging, actives raise or lower the signal. An outline of the steps:
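Cell cycle arrest is scored from nuclear DNA content measured by high-content imaging of Hoechst 33342-stained HepG2 cells following 24-hour treatment at ten concentrations up to 200 uM, with DMSO as baseline.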

The nature of assay [3]: APR_HepG2_CellLoss_24hr: Apredica 24-hour HepG2 Assay for Cell Loss (AID 2282908).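 On AC50: fit in both directions so a hit may be cell loss or gain.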 The settings on record: high-content imaging. In a few lines: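 Cell number is quantified by fluorescence imaging of Hoechst 33342-stained nuclei following dosing at 0.39–200 uM in 0.5% DMSO. Curves are fitted in both directions from the DMSO baseline.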
Assay [4] in a line: APR_HepG2_MicrotubuleCSK_24hr: Apredica 24-hour HepG2 Assay for Microtubule CSK Stabilty (AID 2282909). The note with it: HepG2 microtubule cytoskeleton imaging, actives raise or lower the signal. In a few lines: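 Steps: dose HepG2 for 24 h (0.39–200 uM, 0.5% DMSO); fix 30 min in 3.7% formaldehyde at room temperature; permeabilize; stain alpha-tubulin 60 min; image microtubule cytoskeleton at 20x. Signal change fitted in both directions relative to DMSO.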

Assay [5] can be described thus: APR_HepG2_MitoticArrest_24hr: Apredica 24-hour HepG2 Assay for Mitotic Arrest (AID 2282910). The note with it: high-content imaging, actives raise or lower the signal. An outline of the steps:
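HepG2 cells, 24 h exposure at 0.39-200 uM (10 concentrations, duplicate, 0.5% DMSO). Fixed, stained for phospho-histone H3 with Hoechst; imaged by high-content microscopy, bidirectional fit versus DMSO.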

The nature of assay [6]: APR_HepG2_MitoMembPot_24hr: Apredica 24-hour HepG2 Assay for Mitochondrial Membrane Potential (AID 2282911). The note with it: imaging, actives raise or lower the signal. In a few lines:
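HepG2 cells exposed 24 h to 0.39–200 uM compounds in duplicate, 0.5% v/v DMSO final. MitoTracker Red CMXRos 250 nM loaded 30 min before formaldehyde fixation; high-content imaging at 20x, bidirectional fit versus DMSO.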

A short description of assay [7]: APR_HepG2_p53Act_24hr: Apredica 24-hour HepG2 Assay for p53 Activation (AID 2282913).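 Further: p53 protein immunofluorescence averaged per cell in HepG2 with Hoechst nuclei.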 The note with it: high-content imaging, actives raise or lower the signal. An outline of the steps: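 HepG2 cells exposed 24 h to compounds at 0.39–200 uM in duplicate, 0.5% v/v DMSO final; fixed, permeabilized, stained with anti-p53 antibody and Hoechst 33342; fluorescence imaging; bidirectional curve fit versus DMSO.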

The nature of assay [8]: APR_HepG2_CellCycleArrest_72hr: Apredica 72-hour HepG2 Assay for Cell Cycle Arrest (AID 2282914). The settings on record: high-content imaging, actives raise or lower the signal. In a few lines: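 HepG2 cells exposed 72 h in duplicate to 0.39–200 uM compound, 0.5% DMSO final. Formaldehyde-fixed, Hoechst 33342-stained nuclei imaged at 20x, six fields per well; DNA content per valid cell quantified by cell-cycle image analysis, bidirectional fit versus DMSO.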

A short description of assay [9]: APR_HepG2_CellLoss_72hr: Apredica 72-hour HepG2 Assay for Cell Loss (AID 2282915). The settings on record: high-content imaging. In a few lines: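 HepG2 cells exposed 72 h to compound at 0.39–200 uM (10 concentrations, duplicate) in 0.5% DMSO. Fixed with 3.7% formaldehyde and Hoechst 33342-stained. Imaged at 20x; nuclear count gives cell number, fitted bidirectionally versus DMSO.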

Assay [10] is described as follows: APR_HepG2_P-H2AX_72hr: Apredica 72-hour HepG2 Assay for H2AX Phosphorylation (AID 2282916).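 Further: phospho-histone H2A.x immunostain intensity per cell marking DNA damage.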 The settings on record: imaging, actives raise or lower the signal. In a few lines:
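Following 72 hr treatment with 0.39–200 uM compound, HepG2 cells were formaldehyde-fixed, permeabilized and stained for phospho-H2A.x; signal was measured by high-content imaging and fitted bidirectionally against DMSO controls.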

The nature of assay [11]: APR_HepG2_MitoMembPot_72hr: Apredica 72-hour HepG2 Assay for Mitochondrial Membrane Potential (AID 2282917). The note with it: imaging, actives raise or lower the signal. In a few lines:
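HepG2 cells dosed 72 hr with compound at 0.39–200 uM in duplicate, 0.5% v/v DMSO final. Mitochondria stained with 250 nM MitoTracker Red CMXRos for 30 min before formaldehyde fixation, imaged by high-content fluorescence; bidirectional fit versus DMSO.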

The nature of assay [12]: APR_HepG2_MitoticArrest_72hr: Apredica 72-hour HepG2 Assay for Mitotic Arrest (AID 2282918). The settings on record: high-content imaging, actives raise or lower the signal. An outline of the steps: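 HepG2 cells treated 72 h at 0.39–200 uM, 0.5% DMSO final; formaldehyde-fixed, stained with Hoechst 33342 and phospho-histone H3 antibody, imaged by high-content fluorescence; bidirectional fit versus DMSO.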

A short description of assay [13]: APR_HepG2_MicrotubuleCSK_72hr: Apredica 72-hour HepG2 Assay for Microtubule CSK Stabilty (AID 2282919). The settings on record: HepG2 microtubule cytoskeleton, high-content imaging, actives raise or lower the signal. An outline of the steps:
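HepG2 cells were exposed 72 hr to compound at 0.39–200 uM in duplicate (0.5% DMSO final), then fixed and permeabilized. Alpha-tubulin immunofluorescence was imaged by high-content microscopy, with bidirectional fitting against DMSO and taxol as positive control.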

Assay [14] is described as follows: APR_HepG2_P-H2AX_24hr: Apredica 24-hour HepG2 Assay for H2AX Phosphorylation (AID 2282920). The settings on record: high-content imaging, actives raise or lower the signal. An outline of the steps:
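HepG2 cells dosed 24 h at 0.39–200 uM (10 points, duplicate, 0.5% DMSO final). Formaldehyde-fixed and permeabilized, then immunostained for phospho-H2A.x with Hoechst. Fluorescence quantified by high-content imaging, fitted bidirectionally versus DMSO.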

Assay [15] is described as follows: APR_HepG2_StressKinase_72hr: Apredica 72-hour HepG2 Assay for Stress Kinase (AID 2282921). The settings on record: HepG2 stress kinase (phospho-c-Jun) imaging, actives raise or lower the signal. In a few lines: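 Fluorescence intensity of Cy3-tagged anti-phospho-c-Jun antibody, quantified per cell from Hoechst-defined nuclei across six images per well, served as the read-out following 72 h exposure (0.39–200 uM, 0.5% v/v DMSO).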

A short description of assay [16]: APR_HepG2_StressKinase_24hr: Apredica 24-hour HepG2 Assay for Stress Kinase (AID 2282922). The note with it: HepG2 stress kinase (phospho-c-Jun) imaging, actives raise or lower the signal. An outline of the steps:
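HepG2 cells exposed 24 h to 0.39–200 uM compound in duplicate (0.5% v/v DMSO final). Cells fixed in 3.7% formaldehyde, permeabilized and immunostained for phospho-c-Jun; read by high-content fluorescence imaging, fitted bidirectionally against DMSO.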

Assay [17] is described as follows: APR_HepG2_MitoMass_72hr: Apredica 72-hour HepG2 Assay for Mitochondrial Mass (AID 2282924).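 Further: MitoTracker Red CMXRos stain intensity per cell imaged as mitochondrial mass.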 The settings on record: high-content imaging, actives raise or lower the signal. An outline of the steps:
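HepG2 cells dosed 72 hr at 0.39–200 uM (0.5% DMSO), in duplicate. MitoTracker Red CMXRos 250 nM loaded 30 min before formaldehyde fixation; high-content fluorescence imaging, bidirectional fit versus DMSO.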

Assay [18] can be described thus: APR_HepG2_NuclearSize_72hr: Apredica 72-hour HepG2 Assay for Nuclear Size (AID 2282925). The settings on record: high-content imaging, actives raise or lower the signal. In a few lines:
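HepG2 cells dosed 72 h at 0.39–200 uM (10 concentrations, duplicate) in 0.5% v/v DMSO final. Fixed, Hoechst 33342-stained nuclei imaged; nuclear diameter measured by automated image analysis. Bidirectional fit versus DMSO.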

In the case of `CCCc1ccccc1`, the molecule was classed as inactive in [1], in assay [2], in [3], in assay [4], in assay [5] and in [7]. Besides, the molecule was called inactive in assay [8], in assay [9], in assay [10], in [11], in assay [12] and in assay [13]. Moreover, the outcome in assay [14], in assay [15], in assay [16], in assay [17] and in [18] was inactive. Moreover, in assay [6], the AC50 was 61.3 µM (active).
`Cc1nccn1-c1ccc(Sc2cccc(C3(C(N)=O)CCOCC3)c2)cc1`: the AC50 is 0.782 µM (active) in assay [1]; 3.13 µM (active) in assay [3]; 5.05 µM (active) in assay [8]; 17.4 µM (active) in assay [9]; 40.9 µM (active) in assay [10]; 73.4 µM (active) in assay [14]. Also, in [15], the AC50 was 64 µM (active). The result in assay [2], in assay [4], in assay [5], in assay [6], in assay [11] and in assay [12] was inactive. Moreover, the call in assay [13], in assay [16], in assay [17] and in assay [18] was inactive.
For the molecule `OCc1ccccc1`, the result in assay [1], in assay [2], in [3], in [4], in assay [5] and in assay [6] was inactive. The call in [9], in [10], in assay [11], in assay [12], in assay [13] and in [14] was inactive. The call in assay [15], in assay [16], in assay [17] and in [18] was inactive.
Turning to `CC(C)CCCCCCOC(=O)C1CCCCC1C(=O)OCCCCCCC(C)C` (configuration not stated), the call in [1], in assay [2], in [3], in [4], in assay [5] and in assay [6] was inactive. Also, the result in [9], in assay [10], in assay [11], in [12], in assay [13] and in assay [14] was inactive. The molecule was called inactive in assay [15], in assay [16], in assay [17] and in assay [18].
Consider `O=C(O)c1cccc(C(=O)O)c1`, for which the outcome in assay [1], in [2], in assay [3], in assay [4], in [5] and in assay [6] was inactive. Further, the molecule was classed as inactive in [8], in assay [9], in assay [10], in assay [14], in assay [15] and in assay [16]. Further, the molecule was classed as inactive in assay [18].
Consider `CCCCCCCC1CCC(=O)O1` (configuration not stated), for which the result in assay [1], in assay [3], in [5], in assay [6], in [7] and in assay [9] was inactive. The call in assay [10], in assay [11], in assay [12], in assay [14], in assay [15] and in [16] was inactive. Also, in [17], the molecule was classed as inactive.
For `OC[C@H]1O[C@@H]2O[C@H]3[C@H](O)[C@@H](O)[C@@H](O[C@H]4[C@H](O)[C@@H](O)[C@@H](O[C@H]5[C@H](O)[C@@H](O)[C@@H](O[C@H]6[C@H](O)[C@@H](O)[C@@H](O[C@H]7[C@H](O)[C@@H](O)[C@@H](O[C@H]1[C@H](O)[C@H]2O)O[C@@H]7CO)O[C@@H]6CO)O[C@@H]5CO)O[C@@H]4CO)O[C@@H]3CO`, the result in [1], in [2], in [3], in assay [4], in [5] and in assay [6] was inactive. Moreover, the call in assay [8], in assay [9], in [10], in assay [11], in assay [12] and in assay [13] was inactive. For the same molecule, the call in assay [14], in assay [15], in assay [16], in assay [17] and in assay [18] was inactive.
On to `C[C@@H](Oc1ccc(CNC(=O)c2cccnc2Oc2ccc3c(c2)OCO3)c(F)c1)C(=O)O`, for which the outcome in assay [1], in assay [2], in assay [3], in assay [4], in assay [5] and in [9] was inactive. For the same molecule, the molecule was called inactive in assay [10], in assay [11], in assay [12], in [13], in [14] and in [15]. The molecule was called inactive in [16], in assay [17] and in assay [18]. The AC50 in assay [6] was 0.0391 µM (active).
For `NC(=O)N(O)[C@@H]1COc2cc(OCc3ccccc3)ccc21`, the result in assay [1], in assay [2], in assay [3], in [4], in assay [5] and in assay [9] was inactive. Besides, the outcome in [10], in assay [11], in [12], in [13], in assay [14] and in [15] was inactive. In addition, the molecule was called inactive in [16], in assay [17] and in [18]. The AC50 in [6] was 52.2 µM (active).
